Shown is part of a subset that was picked to be rich in hits.
Pf Dd2 inh – blocks in vitro growth of P. falciparum Dd2 | hit rate 4.3% among 120,000 | Potency, µM (highest dose often 28.9 µM), without a hit: top-dose activity, negative = inhibition, most hits filed as inhibitors | P. falciparum Dd2 growth, SYBR Green, 72 h; active = well fitted inhibition curve with a large enough effect;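 also: plate controls were DMSO vehicle for no effect and reference drug for full effect; nearly all actives have a fitted effect of over 65% in size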
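Readout: SYBR Green fluorescence, 485 nm excitation, 535 nm emission, after ~16 h lysis at 37C. Before that, Dd2-infected red cells (2.5% hematocrit) grew 72 h with compound, 29 uM top final concentration.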
The depositor's hits bear a star; i = inactive; [ ] = remark or other dose. Potency is read from the fitted curve at half-maximal effect.

SMILES | Pf Dd2 inh
N#Cc1cccc(-c2cn3c(n2)N(C(=O)c2ccsc2)CCC3)c1 | -17.0%
O=C1CC(c2c(F)cccc2Cl)c2c(ccc3ccccc23)N1 (configuration not stated) | i
CN1C(=O)C2(CCN(C(=O)CCC3CCCCC3)CC2)c2ccccc21 | 5.01µM*
CCN1c2cc(C(=O)NCc3cc(OC)ccc3OC)ccc2C(=O)N2CCCCC21 (configuration not stated) | -4.1%
CC(=O)N1Cc2ccccc2CC2(CCN(Cc3ccccn3)C2)C1 (configuration not stated) | -13.1%
COCCNC(=O)NC[C@H]1O[C@@H]2C[C@@H](CC(=O)N3CCOCC3)O[C@@H]2[C@@H]1O | 7.9%[44.1 µM]
O=C(Nc1ccc(Cl)cc1Cl)c1cccn2nccc12 | -2.5%[44.1 µM]
CNC(=O)Nc1ccc(C)n(CC(=O)NCc2cccc(OC)c2)c1=O | -12.5%
COc1ccc(NC(=O)C2Cc3ccccc3CN2S(=O)(=O)c2ccccc2)cc1OC (configuration not stated) | -24.6%
CCOC(=O)C1=C(C)N=C2SC=C(CC(=O)NC3CC3)N2C1c1ccccc1C (configuration not stated) | -2.0%
CCOc1ccc(C(=O)N2CCC(Cc3nc(-c4ccc(F)cc4)no3)CC2)cc1OCC | 5.01µM*
CNC(=O)c1ccc(CN2CCCC(CCc3ccccc3C(F)(F)F)C2)o1 (configuration not stated) | 7.94µM*
COc1cccc(-n2c(SCC(=O)N3CCCCC3)nc3c([nH]c4ccccc43)c2=O)c1 | -2.8%
COC(=O)c1c(-c2ccc(Cl)cc2)noc1N1CCN(c2ccc(C(C)=O)cc2)CC1 | 2.1%
Cc1ccc(-c2nnc(C3CN(C(=O)COc4cccc(C)c4)CC34CCOCC4)o2)cc1 (configuration not stated) | -15.1%
CNC(=O)[C@@H]1C[C@H](Oc2cccnc2)CN1C(=O)CC1CCCC1 | -1.2%
COc1ccc(NC(=O)N2CCc3c(C(=O)NC(C)C)cccc32)cc1 | -6.5%
CCOC(=O)c1cc(-c2ccc(OC)cc2)n(CCC(=O)NCc2ccc(OC)cc2)c1C | 3.98µM*
COc1cc(NC(=O)c2cnc(-c3ccc(C)cc3)nc2-c2ccncc2)cc(OC)c1 | -13.5%
O=C(NCCN1CCOCC1)c1ccc(-c2ccc(N3CCCCCC3)nc2)cc1 | -23.0%
COCCn1ncc(N2CCCC(CC(=O)NCCN3CCCCC3)C2)cc1=O (configuration not stated) | 65.1%
CN1C[C@H](C(=O)N2CCN(c3ccccn3)CC2)C[C@H]1c1cccc(C(F)(F)F)c1 | i
O=C(NC1CCC(O)CC1)c1ccc(-c2ncc3cnc(-c4ccccc4)cn23)cc1 (configuration not stated) | -11.8%[44.1 µM]
Cc1ccc(O)c(NC(=O)c2noc3c2CCCCC3)c1 | 4.47µM*
COc1cccc(CN2CC[C@@H](CO)N(C)c3nc(C)ccc3C2)c1 | -14.4%[44.1 µM]
SMILES | Pf Dd2 inh
Cc1cc(C)n(Cc2ccc(C(=O)NCCc3noc(-c4cccnc4)n3)o2)n1 | i
COc1ccccc1C(=O)NCC1Cn2cccc2C(=O)N1Cc1ccccc1 (configuration not stated) | i
O=C(CC1CCN(C(=O)c2ccoc2)C1)NCc1ccccc1 (configuration not stated) | i
Cc1ccc(CCNC(=O)C2CCCN(c3nnc(C)c4c(C)n(-c5ccccc5)nc34)C2)cc1 (configuration not stated) | 52.7%[5.79 µM]
CN(C)C(=O)c1cccnc1OC1CCN(S(=O)(=O)c2ccc(F)c(Cl)c2)C1 (configuration not stated) | 5.3%
CCCn1cc(-c2ccncc2)cc1C(=O)NC(C)c1ccc(OC)cc1 (configuration not stated) | 7.94µM*
COc1cccc(C(=O)N2CCc3[nH]nc(C(=O)NCCCc4ccccc4)c3C2)c1 | i
CC1=C[C@@H](CNC(=O)c2ccccc2)[C@H](C(C)C)C[C@H]1CC(=O)N1CCN(C)CC1 | i
O=C1CCN(Cc2cccnc2)CCCC(C(=O)NCCCN2CCOCC2)CCN1 (configuration not stated) | 5.1%
CC1=C[C@@H](CNC(=O)C2CCCCC2)[C@H](C(C)C)C[C@H]1CC(=O)N1CCN(c2ccccn2)CC1 | 10µM*
O=C(NCC12CC3CC(CC(C3)C1)C2)c1cc2nc(-c3ccc(Cl)cc3)cc(C(F)(F)F)n2n1 | -10.1%
COc1ccccc1Nc1nn2c(=O)c3ccc(C(=O)Nc4ccc(F)cc4)cc3nc2s1 | 31.5%
N#Cc1ccc(C(=O)N2CCCC(n3cc(-c4nc(-c5ccccc5)no4)nn3)C2)cc1 (configuration not stated) | 4.47µM*
Clc1ccc(-c2cnc([C@@H]3COCCN3Cc3ccccc3)[nH]2)s1 | i
CCN1CCN(C(=O)C2CCN(C(=O)N3CC4CC(C3)[C@H]3CCCC(=O)N3C4)CC2)CC1 (some centres not stated) | -10.9%
Cc1nnc2ccc(NC3CC3)nn12 | 6.5%
OCCc1ccc(Nc2cnc3ccc(-c4cccc(CO)c4)nn23)cc1 | i
COc1ccc(C(=O)N[C@@H]2C=C(C(=O)N[C@H](CC(C)C)C(N)=O)C[C@@H](O)[C@@H]2O)cc1 | 2.9%[44.1 µM]
Cn1c(CN2CCC(O)CC2)nnc1C1CCCN(C2CCNCC2)C1 (configuration not stated) | 5.5%
C[C@]1(O)CCN(C(=O)c2cccc(Cn3cccn3)c2)C[C@@H]1O | -2.9%
OCc1ccc(-c2ccc3nnc(-c4ccccn4)n3n2)cc1 | -25.2%[44.1 µM]
CC(C)COc1ccc(C(=O)N2CCN(CCc3ccncc3)CC2)cc1 | 24.1%
COc1ccc(OC2CN(Cc3ccc(NC(C)=O)cc3)C2)cc1 | -2.6%
CCC1=Nc2cc(C(=O)NC3CCC(C)CC3)ccc2Sc2ccc(C)cc21 (configuration not stated) | 10µM*
Cc1c(Cl)cccc1NC(=O)Cn1c(=O)n(Cc2nc(-c3ccccc3)no2)c(=O)c2cc3c(cc21)OCO3 | -11.6%
SMILES | Pf Dd2 inh
CN(CC[C@H]1CN(C(=O)c2ccc(C(F)(F)F)cc2)CC[C@H]1CC(=O)O)c1ccccc1 | i
CN1C[C@@H](NC(=O)c2cccnc2)C[C@H]1c1nc(-c2cccnc2)no1 | 2.3%[44.1 µM]
COc1cccc(NC(=O)C2CC(=O)N(c3n[nH]c4cc(Br)ccc34)C2)c1 (configuration not stated) | 9.6%
Cc1nc(CCC(=O)N2CCn3nc(C(=O)Nc4ccccc4)cc3C2)n[nH]1 | -1.3%
CC(C)(C)C1CCc2c(sc(NC(=O)c3cc(-c4ccc(F)cc4)on3)c2C#N)C1 (configuration not stated) | 32.7%
Cc1nc2c(c(=O)[nH]1)CCN(C(=O)c1cn(CCC3CCCCN3)nn1)CC2 (configuration not stated) | -7.0%
C[C@H](C(=O)N1Cc2ccccc2CC2(CCN(Cc3ccncc3)C2)C1)c1ccccc1 (some centres not stated) | 10µM*
CN1C(=O)c2[nH]nc(-c3ccc(F)cc3)c2C1c1cccc(O)c1 (configuration not stated) | -5.3%
COC[C@@H]1CN(Cc2cc(F)c(F)c(F)c2)C[C@H]1C(=O)NC1CC1 | -15.8%
O=C(Nc1ccc(Cl)cc1)N1CCCN(c2nc3ncccc3o2)CC1 | i
NC(=O)CO[C@@H]1CO[C@H]2[C@@H]1OC[C@@H]2NC(=S)NC1CCCCC1 | -10.5%[44.1 µM]
Cc1cc(C)cc(NC(=O)CCCn2c3ccccc3c(=O)c3ccccc32)c1 | 10µM*
Cn1nnnc1SCCNCc1ccc(F)cc1 | -15.2%
Cn1cc(CN2CCOC[C@H]2c2ncc(C(C)(C)C)[nH]2)c2ccccc21 | 10µM*
COc1ccc(CC(=O)N[C@@H]2CN(C)C[C@H]2CN(C)C)cc1Cl | 4.5%
